CHX counter – affects cycloheximide protein synthesis inhibition readout, counter-screen. cell reporter, cycloheximide protein synthesis inhibition counterscreen. 12% of 300,000 active. max response, %; in the data active means max response mostly above about 13%, no sharp cut-off; inactive means mostly below about 14%; further: read at 38.3 µM for the half of the compounds with a filed dose
Shiga inhibitor – inhibitors of Shiga toxin in Vero cells. Vero cells, Shiga toxin protein synthesis inhibition reporter. 9.2% of 290,000 active. inhibition, % at 38.7 µM. AID 2315; in the data active means inhibition mostly above about 28%, no sharp cut-off; inactive means mostly below about 43%
Pf growth 48h – P. falciparum growth inhibition at 48 hours (one generation); P. falciparum luciferase growth in erythrocytes, 48 h; Potency, µM (top dose mostly 28.7 µM), usual class: inhibitors; 5.9% of 310,000 active; AID 504832
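Luminescence readout; reporter = integrated firefly luciferase in P. falciparum. RBC culture at 2% hematocrit, 0.1% parasitemia final, 37 C/5% CO2; decreased signal taken as growth inhibition.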
NS1 function inh – influenza NS1 inhibition; Potency, µM (titrated, usually from 46.1 µM); AID 2326; 0.4% of 270,000 active; calls by dose curve; further: actives are rising curves; nearly all actives have a fitted effect of over 50% in size
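Growth recovery, yeast-based: influenza A NS1 expressed in S. cerevisiae causes slow growth, and suppressors are detected by OD600. The parent strain without NS1 is used as positive control.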
Pf growth 96h – P. falciparum growth inhibition at 96 hours. P. falciparum luciferase reporter growth, 96 h. Potency, µM (top dose mostly 28.7 µM), actives largely listed as inhibitors. 6.9% of 320,000 active. AID 504834
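Luminescence readout: decreased luciferase signal marks inhibited growth of reporter-expressing P. falciparum in infected red cells (2% hematocrit, 0.05% parasitemia final), exposed to compound two generations (96 h, 37 C, 5% CO2).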
Numbers stand for hits; . = inactive; ? = inconclusive; / = not tested or not shown. An excerpt weighted towards active compounds, which were near 21% of everything screened. Unless noted, the call rests on the fitted dose curve; in most records, active means well fitted inhibition curve with a large enough effect; inconclusive means small, poorly fitted or top-dose-only effect, or another doubt; inactive means no such curve, though single readings can be large or run the other way.

SMILES	CHX counter	Shiga inhibitor	Pf growth 48h	NS1 function inh	Pf growth 96h
Cc1nn(CC(=O)NCCc2ccccc2)c(=O)c2cccn12	.	.	.	.	.
c1ccc(CSc2nnc(NC3=NCCCCC3)s2)cc1	44	102	.	.	.
COc1ccc(CNc2ccc(S(N)(=O)=O)cc2)cc1	.	.	.	.	?
O=C(NNC(=S)NC(=O)c1sc2ccccc2c1Cl)c1ccc(Cl)cc1	14	.	.	.	.
COc1ccc(NC(=O)C2=C(C)Nc3ncnn3C2c2ccccc2C(F)(F)F)c(OC)c1 (centres undefined)	.	.	.	.	.
COc1ccc(NC2C[C@H]3CCCC(=O)N4CC[C@@H](C2)[C@@H]34)cc1 (some centres undefined)	.	.	/	/	/
CC(C)N1CCC2(CC1)Oc1ccc(Br)cc1C1CC(c3cccnc3)=NN12 (centres undefined)	26.0	61.4	?	.	13.1µM
S=C(Nc1ccccc1Cl)NC1CCCCCC1	18.0	63.2	.	.	.
CCOC(=O)c1ccc(N)cc1	/	/	.	/	.
N#Cc1ccc(CN2CCN(C(=O)CNS(=O)(=O)c3ccc4c(c3)OCCCO4)CC2)cc1	/	/	.	/	.
Cc1ccc(C(C(=O)NCC2CCCO2)N(Cc2ccccc2)C(=O)c2ccc(-c3ccccc3)[nH]2)o1 (centres undefined)	.	.	8.3µM	.	?
COC(=O)c1cc(C(=O)NCc2ccccc2)c(=O)[nH]c1C	.	.	.	.	?
C#CCNC(=O)C1=C[C@@H](c2csc3ccccc23)C[C@@H](OCc2ccc(CO)cc2)O1	.	.	?	.	5.22µM
Cc1cccc(NC(=O)c2ccc(OC3CSC3)cc2)c1	43	62	.	.	?
CC1CCCCC1NC(=O)/C(C#N)=C/c1ccc2c(c1)OCCO2 (centres undefined)	.	38.6	?	.	?
CCCNC(=O)C1CC(=O)N(c2ccc(OCc3ccc(Cl)cc3)cc2)C1 (centres undefined)	27.1	/	.	.	.
CC=C1COC(C(=O)NCCOCCO)(C(F)(F)F)C=C1C=C(C)C (centres undefined)	.	.	/	/	/
Cc1cc(Cl)ccc1OCC(=O)N/N=C1\CCCc2ccccc21	.	.	.	.	.
COc1cc(OC)c(NC(=S)NCc2ccccc2)cc1Cl	.	.	.	/	?
O=C(Nc1ccc(-c2nc3ccccc3[nH]2)cc1)c1ccc2c(c1)OCO2	28	.	9.3µM	.	5.2µM
O=C(c1ccc(Cl)cc1)c1cnc(-c2ccccc2)s1	.	.	.	?	.
C/C(=N\NC(=O)c1c(C)nc2ccccn12)c1ccc(N2CCOCC2)cc1	28	.	.	.	.
COc1ccc(C(=O)NC(=S)Nc2ccc3[nH]c(=O)[nH]c3c2)c(OC)c1	21.2	.	.	.	.
CCCN1CCC(=NNC(=O)c2ccc(Br)o2)CC1	41	70	.	.	.
CCC1=NN2C(=N)/C(=C/c3ccc(OS(=O)(=O)c4ccccc4)c(OC)c3)C(=O)N=C2S1	.	.	.	.	?
SMILES	CHX counter	Shiga inhibitor	Pf growth 48h	NS1 function inh	Pf growth 96h
N#Cc1ccccc1COC(=O)c1ccc(Br)o1	26	.	.	.	.
Cc1nc2cc([N+](=O)[O-])ccc2c(=O)n1-c1ccccc1[N+](=O)[O-]	.	.	.	.	.
CC(=O)Oc1ccc2ccc(=O)oc2c1	.	.	.	.	.
COc1ccc(N2COC3c4cccc5cccc(c45)C32)cc1 (centres undefined)	24.3	45.0	?	.	.
O=C(NCc1cccnc1)c1ccc2c(c1)OCO2	.	.	.	.	9.3µM
CC(=O)Nc1nc(C)c(-c2nc3ccc([N+](=O)[O-])cc3[nH]2)s1	17	.	.	.	.
Cc1ccc(S(=O)(=O)N2C(=O)CCC2C(=O)Nn2cnnc2)cc1 (centres undefined)	.	.	.	.	/
Cc1ccc2c(c1)N(C(=O)CCC(=O)NC1CCN(Cc3ccccc3)CC1)CC(C)O2 (centres undefined)	.	.	.	.	.
O=C(CSc1nnc(CNC(=O)c2cccs2)o1)Nc1ccccc1F	.	.	.	.	?
CC1Oc2ccccc2OC1C(=O)Nc1ccccn1 (centres undefined)	.	.	5.86µM	.	.
COc1ccccc1OCCCOc1ccc(C)cc1Br	46	74	.	.	.
O=C(NC1CCCCC1)C1CC(=O)N(c2ccccc2)C1 (centres undefined)	.	.	.	.	3.3µM
CCCc1cc(=O)n(-c2nc3ccccc3s2)[nH]1	.	.	.	.	.
O=C(CCCc1ccccc1)NCCC1=CCCCC1	27.4	.	.	.	.
COc1ccccc1NC(=O)N1CCCC1C(=O)NCCc1ccccc1 (centres undefined)	.	.	.	.	?
Cc1ccc(C(=O)OCC(=O)NC2CCCCC2)o1	15	.	.	.	.
O=C(NCc1ccncc1)C(=O)NC1CC1	.	.	.	/	.
Cc1ccc(CONC(=O)c2ccc(C)cc2)cc1	/	/	.	/	.
S=C(NCc1ccccn1)Nc1ccc(Br)cc1Cl	18	44	.	.	.
COc1ccc(-c2c(-c3ccc(O)cc3O)n[nH]c2C(F)(F)F)cc1	.	.	?	.	.
CN(C)CCCNC(CC(=O)Nc1ccc(Cl)cc1)C(=O)O (centres undefined)	/	/	/	.	/
O=C(NNC(=O)c1csc(-c2cccnc2)n1)c1ccccc1	30	.	?	.	10µM
COc1ccccc1CNC(=O)COC(=O)c1ccc(S(=O)(=O)N2CCCC2)cc1	.	.	.	.	?
COc1cc2c(C#N)c(N3CCCC3)nc(N)c2c(N)n1	.	.	.	?	?
Nc1ncnc2c1ncn2[C@@H]1O[C@H](C(=O)N2CCN(CC(=O)Nc3cccc4c3CNC4=O)CC2)[C@@H](O)[C@H]1O	.	.	/	/	/
SMILES	CHX counter	Shiga inhibitor	Pf growth 48h	NS1 function inh	Pf growth 96h
COc1ccc(OCCSc2ncc(CO)n2C)cc1	.	.	.	.	.
CCCC(=O)NC(c1ccc(OC)cc1)c1c(O)ccc2ccccc12 (centres undefined)	.	.	12µM	.	.
CC(C)(C)OC(=O)N1CCC(c2c(C(=O)N3CCN(C(=O)c4ccco4)CC3)cnn2-c2cccc(Cl)c2)CC1	.	.	11.7µM	.	.
CSc1cccc(CNC(=O)C2CCC(=O)N(Cc3cccc(C(F)(F)F)c3)C2)c1 (centres undefined)	22.5	85.9	.	.	.
N/C(=N\OC(=O)c1ccco1)c1cccc(Br)c1	40	154	.	.	/
OC1OC[C@H](O)[C@@H](O)[C@H]1O (some centres undefined)	.	.	/	/	/
CCC(=O)O/N=C(\N)c1ccc(Oc2cc(C)c(Cl)c(C)c2)c([N+](=O)[O-])c1	.	.	.	.	.
O=C(O)/C=C/C(=O)Nc1ccc2nccnc2c1	23	.	.	.	.
O=C(COC(=O)CN1C(=O)c2ccccc2C1=O)NC1CCCCC1	.	.	.	.	.
CN(C)c1ncc([N+](=O)[O-])cc1C(F)(F)F	.	.	0.738µM	.	.
Cc1ccc(NC(=O)Nc2cccc(C)n2)c(C)c1	.	.	.	.	.
CSc1ccccc1OCc1cc(C(=O)N(C)Cc2c(C)n[nH]c2C)no1	14.4	.	.	.	?
COc1cc(C2C=C(C34CC5CC(CC(C5)C3)C4)NC(=S)N2)cc(OC)c1OC (centres undefined)	.	.	/	.	1µM
C=CCN1CCN(C(=O)CSc2ccccc2)CC1	34	32	.	.	.

Assay outcomes from PubChem.
